Active and inactive are the calls of the source.
Assays:
[1] = optical density shifts of acrAB sulA E. coli – strain DRC41, OD650, 48 h, E. coli filamentation inducer project, primary screen (AID 1152); details: higher = more signal, called active from +8 up or from −8 down;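 note: E. coli MC1000 strain DRC41 lacking acrAB efflux pump and sulA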
[2] = probe aLefty1 binding on compound microarray – biochemical, small-molecule microarray, 635/667 nm fluorescence, primary screen (AID 1153); details: higher = more signal;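 note: score merges spot fluorescence with signal-to-noise ratio from the scanned slide images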
[3] = plasmodial surface anion channel blockers, osmotic lysis – cell-based, P. falciparum Indochina, OD700, 1 h, primary screen (AID 1154); details: P. falciparum Indochina infected RBC osmotic lysis, higher = more signal, called active from +8 up or from −8 down
[4] = plasmodial surface anion channel blockers, osmotic lysis – cell-based, P. falciparum Indochina, OD700, 2 h, primary screen (AID 1155);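 note: lysis reports solute entry through the parasite surface anion channel PSAC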; details: P. falciparum Indochina infected erythrocytes, higher = more signal, called active from +8 up or from −8 down
[5] = changes in parasitized red cell lysis, either direction – P. falciparum Indochina, OD700, 3 h, PSAC antagonist project, primary screen (AID 1156); details: P. falciparum-infected erythrocytes, osmotic lysis, higher = more signal, called active from +8 up or from −8 down
[6] = plasmodial surface anion channel blockers, osmotic lysis – cell-based, P. falciparum Indochina, OD700, 18 h, primary screen (AID 1157); details: P. falciparum Indochina infected erythrocytes, osmotic lysis OD700, 18 h; higher = more signal, called active from +8 up or from −8 down
[7] = S6 kinase pathway phospho-S6 level changes – cell-based, A549, cytoblot, luminescence, serum-stimulated, primary screen (AID 1158); details: 5 h, higher = more signal;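 note: serum-stimulated A549 lung adenocarcinoma cells; signal is phosphorylated S6 detected by cytoblot immunostaining with HRP secondary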
[8] = molecular target: NADPH oxidase 2 (Homo sapiens) (UniProt P04839); assay: compounds shifting NOX2 Amplex Red fluorescence – cell-based, HEK293-NOX2, PMA-stimulated, NOX inhibitor project, primary screen (AID 1159); details: 45 min, higher = more signal, called active from +8 up or from −8 down; note: test concentration not given here
Sequence of NADPH oxidase 2 (Homo sapiens) (P04839 whole entry, looked up): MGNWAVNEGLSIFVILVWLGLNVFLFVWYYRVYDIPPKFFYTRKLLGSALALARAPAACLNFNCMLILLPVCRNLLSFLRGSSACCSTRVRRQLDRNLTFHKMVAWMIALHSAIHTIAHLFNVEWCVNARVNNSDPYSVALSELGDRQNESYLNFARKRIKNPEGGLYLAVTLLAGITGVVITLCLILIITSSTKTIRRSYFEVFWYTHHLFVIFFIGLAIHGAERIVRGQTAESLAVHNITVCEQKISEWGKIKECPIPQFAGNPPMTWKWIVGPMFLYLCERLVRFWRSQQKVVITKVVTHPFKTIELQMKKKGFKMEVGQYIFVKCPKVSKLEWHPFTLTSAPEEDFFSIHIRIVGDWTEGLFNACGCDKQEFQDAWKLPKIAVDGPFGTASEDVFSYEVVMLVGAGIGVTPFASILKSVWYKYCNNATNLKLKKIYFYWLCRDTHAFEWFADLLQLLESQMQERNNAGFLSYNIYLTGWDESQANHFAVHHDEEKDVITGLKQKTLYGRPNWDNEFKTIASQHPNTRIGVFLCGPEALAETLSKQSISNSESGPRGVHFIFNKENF

[9] = molecular target: NADPH oxidase 4 (Homo sapiens) (UniProt Q9NPH5); assay: compounds shifting NOX4 Amplex Red fluorescence – cell-based, HEK293-NOX4, tetracycline-induced, NOX inhibitor project, primary screen (AID 1160); details: HEK293-NOX4, Amplex Red H2O2 fluorescence, 45 min; higher = more signal, called active from +8 up or from −8 down
Sequence of NADPH oxidase 4 (Homo sapiens) (Q9NPH5 whole entry, looked up): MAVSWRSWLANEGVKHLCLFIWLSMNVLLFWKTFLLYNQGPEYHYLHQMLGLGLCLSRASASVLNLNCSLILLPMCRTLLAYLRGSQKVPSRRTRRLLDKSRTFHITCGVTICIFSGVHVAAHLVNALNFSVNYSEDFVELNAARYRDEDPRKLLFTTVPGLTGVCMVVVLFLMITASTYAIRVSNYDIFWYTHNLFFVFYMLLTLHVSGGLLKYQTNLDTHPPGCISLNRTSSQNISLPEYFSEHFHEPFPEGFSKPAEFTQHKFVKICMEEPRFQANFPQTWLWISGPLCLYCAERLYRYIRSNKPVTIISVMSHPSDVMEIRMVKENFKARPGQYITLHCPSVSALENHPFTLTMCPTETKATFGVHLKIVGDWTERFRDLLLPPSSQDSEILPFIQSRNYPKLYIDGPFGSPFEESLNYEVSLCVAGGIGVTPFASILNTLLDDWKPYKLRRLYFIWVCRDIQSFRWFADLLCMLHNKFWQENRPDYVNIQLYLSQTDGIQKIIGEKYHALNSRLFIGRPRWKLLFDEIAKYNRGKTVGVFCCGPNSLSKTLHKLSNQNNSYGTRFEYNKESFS

[10] = molecular target: NADPH oxidase 5 (Homo sapiens) (UniProt Q96PH1); assay: compounds shifting NOX5 Amplex Red fluorescence – cell-based, HEK293-NOX5, NOX inhibitor project, primary screen (AID 1161); details: HEK293-NOX5, ionomycin, 45 min, higher = more signal
Sequence of NADPH oxidase 5 (Homo sapiens) (Q96PH1 whole entry, looked up): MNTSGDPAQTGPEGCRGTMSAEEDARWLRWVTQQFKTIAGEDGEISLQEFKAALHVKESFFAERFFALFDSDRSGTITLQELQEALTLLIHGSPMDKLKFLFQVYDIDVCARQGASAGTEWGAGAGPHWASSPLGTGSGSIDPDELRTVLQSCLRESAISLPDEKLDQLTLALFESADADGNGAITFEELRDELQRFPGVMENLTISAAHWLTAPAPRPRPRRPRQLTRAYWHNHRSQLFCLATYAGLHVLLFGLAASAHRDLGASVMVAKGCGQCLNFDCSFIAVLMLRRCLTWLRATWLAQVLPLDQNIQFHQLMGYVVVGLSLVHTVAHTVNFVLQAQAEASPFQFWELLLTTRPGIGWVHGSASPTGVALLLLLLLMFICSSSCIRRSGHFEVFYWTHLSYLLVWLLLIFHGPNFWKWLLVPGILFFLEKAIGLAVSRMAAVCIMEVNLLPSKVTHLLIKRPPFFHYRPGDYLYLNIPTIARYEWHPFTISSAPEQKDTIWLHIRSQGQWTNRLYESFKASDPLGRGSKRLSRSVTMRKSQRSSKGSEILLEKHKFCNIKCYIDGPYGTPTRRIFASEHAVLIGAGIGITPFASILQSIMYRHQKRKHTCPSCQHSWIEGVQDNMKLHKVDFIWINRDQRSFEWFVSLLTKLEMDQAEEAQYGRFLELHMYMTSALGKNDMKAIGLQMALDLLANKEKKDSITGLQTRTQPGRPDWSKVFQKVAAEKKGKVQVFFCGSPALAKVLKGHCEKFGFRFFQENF

Structure (SMILES)	z-score [1]	composite z-score [2]	z-score [3]	z-score [4]	z-score [5]	z-score [6]	z-score [7]	z-score [8]	z-score [9]	z-score [10]
C=CCN1C(=O)[C@]2(O[C@H](CCn3cc([C@H](O)c4ccccc4)nn3)[C@@H]([Si](C)(C)c3ccc(OC)cc3)[C@@H]2C)c2ccccc21	-0.554 (inactive)	-0.0099	4.6 (inactive)	1.02 (inactive)	0.914 (inactive)	0.843 (inactive)	0.256	0.952 (inactive)	0.055 (inactive)	-0.251
CC(C)C(O)C1C=CC2C(=O)NC(=O)C2N1Nc1ccc(Cl)cc1Cl (stereo not given)	-1.3 (inactive)	-0.114	1.41 (inactive)	0.648 (inactive)	-0.782 (inactive)	0.997 (inactive)	-1.23	-0.714 (inactive)	-4.39 (inactive)	-3.83
COCCOC(=O)N1C(=O)[C@@]2(c3cc(C#CC4(O)CCCCCC4)ccc31)[C@H](c1ccc(OCCO)cc1)N1[C@H](c3ccccc3)[C@H](c3ccccc3)OC(=O)[C@H]1[C@@H]2C(=O)N1CCN(c2ncccn2)CC1	-0.393 (inactive)	0.813	7.73 (inactive)	2.47 (inactive)	0.493 (inactive)	1.12 (inactive)	-0.537	1.61 (inactive)	0.854 (inactive)	1.83
CC(C)N1C(=O)c2ccccc2[C@](C)(C(=O)NCCN2CCOCC2)[C@@H]1c1ccc(CO)cc1	-0.469 (inactive)	0.0451	2.19 (inactive)	0.0259 (inactive)	0.914 (inactive)	0.426 (inactive)	-0.522	1.05 (inactive)	0.627 (inactive)	0.283
COc1ccc([Si](C)(C)[C@H]2[C@H](CC(=O)N3Cc4ccccc4C[C@H]3CO)O[C@@]3(C(=O)N(Cc4cccc(N5CCC5=O)c4)c4ccccc43)[C@@H]2C)cc1	-0.372 (inactive)	-0.0536	5.46 (inactive)	1.63 (inactive)	0.011 (inactive)	1.09 (inactive)	-0.0301	-1.15 (inactive)	-0.95 (inactive)	-1.44
COc1ccc(C(O)C2C=CC3C(=O)N(Cc4ccccc4)C(=O)C3N2n2cnnc2)cc1OCc1ccccc1 (stereo not given)	0.209 (inactive)	0.142	1.3 (inactive)	0.0118 (inactive)	0.372 (inactive)	-1.82 (inactive)	1.42	-0.361 (inactive)	-0.079 (inactive)	0.384
O=C1c2ccccc2[C@](Cc2ccccc2I)(C(=O)NCCN2CCOCC2)[C@H](c2ccc(CO)cc2)N1C1CCCCC1	0.0237 (inactive)	0.373	3.66 (inactive)	0.814 (inactive)	0.664 (inactive)	0.5 (inactive)	-0.164	0.155 (inactive)	0.784 (inactive)	0.958
NCCCCCCNC(=O)[C@@H]1C[C@@H]2C(=O)NCC(=O)N2[C@@H]1c1ccc(O)cc1	0.812 (inactive)	-0.0126	0.846 (inactive)	1.04 (inactive)	4.22 (inactive)	0.497 (inactive)	0.257	-0.302 (inactive)	0.4 (inactive)	0.182
COc1ccc(C#Cc2ccc3c(c2)[C@]2(C(=O)N3)[C@H](C(=O)Nc3nc4ccccc4s3)[C@H]3C(=O)O[C@H](c4ccccc4)[C@H](c4ccccc4)N3[C@@H]2c2ccc(O)cc2)cc1	0.663 (inactive)	1.1	-0.383 (inactive)	0.53 (inactive)	-6.71 (inactive)	0.957 (inactive)	-0.249	0.548 (inactive)	0.792 (inactive)	-2.5
CN(C)C(=O)[C@@]1(CCS(=O)(=O)c2ccccc2)COC(c2ccc(OCCCO)cc2)=N1	0.276 (inactive)	0.0244	25.6 (active)	8.3 (active)	1.69 (inactive)	1.26 (inactive)	0.313	-2.71 (inactive)	0.265 (inactive)	-0.621
CN(C)CCCC[C@@H]1NC(=O)[C@H]2C[C@@H](C(=O)NCCCCCCN)[C@@H](c3ccc(O)cc3)N2C1=O	0.51 (inactive)	1.5	0.453 (inactive)	0.374 (inactive)	1.31 (inactive)	0.0314 (inactive)	-0.24	0.277 (inactive)	0.236 (inactive)	0.731
CCOC(=O)C[C@H]1[C@H](OC(=O)c2ccc(C(=O)c3ccccc3)cc2)[C@@H](NC(=O)CC(C)C)c2cc(OCCCO)ccc2N1C(=O)c1ccc2ccccc2n1	1.66 (inactive)	-0.0518	3.64 (inactive)	0.582 (inactive)	0.0206 (inactive)	-0.135 (inactive)	0.276	-1.46 (inactive)	0.892 (inactive)	0.97

From PubChem BioAssay
